Test results from the supplement of paper PMC10849652.
The full data set covers some 7,900 targets. This sample favours those with a hit. About 0.6% of all pairs of compound and target were hits. Values without a mark were called inactive.

Columns and labels:
Assay in all cases: log2 fold change, soluble protein after heating vs DMSO (PISA); higher = thermal stabilisation; K562 cells, 10 uM, 30 min; active = over 0.2 and 3.5 SD of the protein, either way, in both replicates (recomputed)
erlotinib = compound: C#Cc1cccc(Nc2ncnc3cc(OCCOC)c(OCCOC)cc23)c1 [erlotinib]
Procedure, shortened: (§1)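 Quantification of soluble protein used TMTpro 16plex LC-MS/MS, with channel sums equalised. Samples were the supernatant after 21,000xg for 90 min of pooled aliquots from K562 cells (2×10^6 cells/mL) treated with 10 μM compound for 30 min, heated for 3 min over 48°C-58°C, and extracted in PBS with 0.5% NP-40 at 4°C. Values, from duplicates, describe thermal stability against control samples on a log2 fold-change scale.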

[1] = compound: C/C(=N\NC(=O)C1=CC(=CC=C1)S(=O)(=O)N2CCOCC2)/C3=C(C=CC(=C3)Cl)O
Procedure, shortened: as §1

[2] = compound: C1=CC(=C(C=C1Cl)C2=NC3=NC=CN=C3C(=N2)NC4=CC=NC=C4)F
Procedure, shortened: as §1

[3] = compound: C1=CC(=CC=C1C2=NC3=C(N2)C=C(C=C3)C(=O)N)OC4=CC=C(C=C4)Cl
Procedure, shortened: as §1

[4] = compound: C1=CC2=C(C=CC(=C2)/C=C\3/C(=O)NC(=NCC4=CC=CS4)S3)N=C1
Procedure, shortened: as §1

[5] = compound: C1=CC2=NC=CN=C2C=C1/C=C/3\C(=O)NC(=O)S3
Procedure, shortened: as §1

[6] = compound: C1=CC=C(C=C1)C2=NC(=C(N2)C3=CC=NC=C3)C4=CC(=C(C=C4)Cl)O
Procedure, shortened: as §1

[7] = compound: C1=CC=C2C(=C1)C3=NNC4=CC=CC(=C43)C2=O
Procedure, shortened: as §1

[8] = compound: C1CCN(C1)C(=O)NC2=CC=CC(=C2)NC3=NC=C(C(=N3)NCCC4=CN=CN4)Br
Procedure, shortened: as §1

[9] = compound: C1CN(CCC1(CC2=CC=C(C=C2)Cl)N)C3=NC=NC4=C3C=CN4
Procedure, shortened: as §1

IRAK-1-4 Inhibitor I = compound: C1COCCN1CCN2C3=CC=CC=C3N=C2NC(=O)C4=CC(=CC=C4)[N+](=O)[O-] [IRAK-1-4 Inhibitor I]
Procedure, shortened: as §1

ibrutinib = compound: C=CC(=O)N1CCC[C@@H](n2nc(-c3ccc(Oc4ccccc4)cc3)c3c(N)ncnc32)C1 [ibrutinib]
Procedure, shortened: as §1

[10] = compound: CC(=O)c1cnc2ccc(-c3cc(Cl)c(O)c(Cl)c3)nc2c1N[C@H]1CC[C@H](CN(C)C)CC1
Procedure, shortened: as §1

ralimetinib = compound: CC(C)(C)Cn1c(N)nc2ccc(-c3[nH]c(C(C)(C)C)nc3-c3ccc(F)cc3)nc21 [ralimetinib]
Procedure, shortened: as §1

[11] = compound: CC(C)(O)CC(=O)NCCn1ccc2ncnc(Nc3ccc(Oc4cccc(C(F)(F)F)c4)c(Cl)c3)c21
Procedure, shortened: as §1

[12] = compound: CC(C)C1=C2N=C(C=C(N2N=C1)NCC3=CC=CC=C3)NCCCCCCN
Procedure, shortened: as §1

[13] = compound: CC(C)C[C@@H](C=O)NC(=O)[C@H](CC(C)C)NC(=O)[C@H](CC(C)C)NC(=O)OCc1ccccc1
Procedure, shortened: as §1

pinometostat = compound: CC(C)N(C[C@H]1O[C@@H](n2cnc3c(N)ncnc32)[C@H](O)[C@@H]1O)[C@H]1C[C@@H](CCc2nc3cc(C(C)(C)C)ccc3[nH]2)C1 [pinometostat]
Procedure, shortened: as §1

[14] = compound: CC1=C(C(CC(=O)N1)C2=CC=C(C=C2)C(F)(F)F)C(=O)NC3=C(C=C4C(=C3)C=NN4)F
Procedure, shortened: as §1

[15] = compound: CC1=C(C2=C(C=C1)C(=O)C3=CC=CC=C3N2CCCN)C
Procedure, shortened: as §1

COA6 isoform 2 (UniProt Q5JTJ3)
Chain of UniProt Q5JTJ3 (Q5JTJ3 whole entry, looked up): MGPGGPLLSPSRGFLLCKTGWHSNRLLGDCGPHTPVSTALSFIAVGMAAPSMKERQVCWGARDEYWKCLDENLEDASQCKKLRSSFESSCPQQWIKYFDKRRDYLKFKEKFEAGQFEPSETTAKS
log2 fold change (erlotinib): 0.012
log2 fold change [1]: 0.022
log2 fold change [2]: 0.045
log2 fold change [3]: 0.007
log2 fold change [4]: 0.023
log2 fold change [5]: 0.062
log2 fold change [6]: -0.053
log2 fold change [7]: -0.108
log2 fold change [8]: 0.047
log2 fold change [9]: 0.02
log2 fold change (IRAK-1-4 Inhibitor I): 0.043
log2 fold change (ibrutinib): 0.036
log2 fold change [10]: 0.019
log2 fold change (ralimetinib): -0.071
log2 fold change [11]: 0.045
log2 fold change [12]: 0.059
log2 fold change [13]: -0.026
log2 fold change (pinometostat): -0.04
log2 fold change [14]: 0.016
log2 fold change [15]: -0.004

CDC26 (UniProt Q8NHZ8)
Chain of UniProt Q8NHZ8 (Q8NHZ8 whole entry, looked up): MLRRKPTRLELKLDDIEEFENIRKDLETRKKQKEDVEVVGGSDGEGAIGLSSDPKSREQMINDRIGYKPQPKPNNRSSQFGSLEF
log2 fold change (erlotinib): -0.096
log2 fold change [1]: 0.16
log2 fold change [2]: -0.046
log2 fold change [3]: 0.034
log2 fold change [4]: -0.542 (active)
log2 fold change [5]: 0.025
log2 fold change [6]: 0.355
log2 fold change [7]: 0.037
log2 fold change [8]: -0.137
log2 fold change [9]: -0.022
log2 fold change (IRAK-1-4 Inhibitor I): -0.014
log2 fold change (ibrutinib): -0.003
log2 fold change [10]: 0.099
log2 fold change (ralimetinib): 0.188
log2 fold change [11]: 0.007
log2 fold change [12]: -0.01
log2 fold change [13]: -0.04
log2 fold change (pinometostat): -0.128
log2 fold change [14]: 0.005
log2 fold change [15]: 0.049

CCAR2 isoform 2 (UniProt Q8N163)
Chain of UniProt Q8N163 (Q8N163 whole entry, looked up): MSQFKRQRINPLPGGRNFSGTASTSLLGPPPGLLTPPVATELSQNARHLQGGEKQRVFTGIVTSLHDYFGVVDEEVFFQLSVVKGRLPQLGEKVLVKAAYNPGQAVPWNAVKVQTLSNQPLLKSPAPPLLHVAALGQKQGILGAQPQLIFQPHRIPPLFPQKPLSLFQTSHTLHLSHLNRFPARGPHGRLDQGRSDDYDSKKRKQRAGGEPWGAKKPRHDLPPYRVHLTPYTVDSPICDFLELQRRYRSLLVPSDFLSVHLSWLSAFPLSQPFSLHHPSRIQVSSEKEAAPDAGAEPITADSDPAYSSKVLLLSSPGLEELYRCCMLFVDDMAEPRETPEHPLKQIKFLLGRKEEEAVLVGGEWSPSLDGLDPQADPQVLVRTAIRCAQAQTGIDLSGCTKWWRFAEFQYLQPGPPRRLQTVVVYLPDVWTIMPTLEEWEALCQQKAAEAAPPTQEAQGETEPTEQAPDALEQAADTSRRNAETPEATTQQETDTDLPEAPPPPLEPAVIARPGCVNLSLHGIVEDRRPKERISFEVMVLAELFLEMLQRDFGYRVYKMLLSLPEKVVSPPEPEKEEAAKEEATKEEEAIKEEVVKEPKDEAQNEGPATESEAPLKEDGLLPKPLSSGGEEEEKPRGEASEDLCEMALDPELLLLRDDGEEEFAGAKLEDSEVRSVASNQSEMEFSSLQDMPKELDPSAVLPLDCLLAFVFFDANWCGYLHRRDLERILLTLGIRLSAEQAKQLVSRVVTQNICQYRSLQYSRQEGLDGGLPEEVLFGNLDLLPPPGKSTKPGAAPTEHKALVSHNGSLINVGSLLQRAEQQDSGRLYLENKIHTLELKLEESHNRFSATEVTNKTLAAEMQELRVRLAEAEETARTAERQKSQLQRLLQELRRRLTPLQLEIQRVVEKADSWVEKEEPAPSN
log2 fold change (erlotinib): 0.027
log2 fold change [1]: 0.063
log2 fold change [2]: 0.033
log2 fold change [3]: -0.014
log2 fold change [4]: 0.071
log2 fold change [5]: 0
log2 fold change [6]: 0.014
log2 fold change [7]: -0.039
log2 fold change [8]: 0.001
log2 fold change [9]: 0.007
log2 fold change (IRAK-1-4 Inhibitor I): -0.111
log2 fold change (ibrutinib): -0.061
log2 fold change [10]: -0.037
log2 fold change (ralimetinib): 0.027
log2 fold change [11]: -0.222
log2 fold change [12]: -0.477 (active)
log2 fold change [13]: -0.004
log2 fold change (pinometostat): -0.039
log2 fold change [14]: 0.111
log2 fold change [15]: -0.252

CNN2 (UniProt Q99439)
Chain of UniProt Q99439 (Q99439 whole entry, looked up): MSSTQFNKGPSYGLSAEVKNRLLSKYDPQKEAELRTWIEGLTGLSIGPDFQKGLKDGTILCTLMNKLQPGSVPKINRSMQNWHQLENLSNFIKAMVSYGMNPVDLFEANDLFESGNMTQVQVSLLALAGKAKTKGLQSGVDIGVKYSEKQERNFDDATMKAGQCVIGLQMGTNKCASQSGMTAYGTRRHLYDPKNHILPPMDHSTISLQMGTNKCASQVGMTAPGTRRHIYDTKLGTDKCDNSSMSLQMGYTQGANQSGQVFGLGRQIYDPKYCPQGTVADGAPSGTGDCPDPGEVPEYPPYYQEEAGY
log2 fold change (erlotinib): 0.047
log2 fold change [1]: 0.124
log2 fold change [2]: 0.109
log2 fold change [3]: -0.039
log2 fold change [4]: 0.013
log2 fold change [5]: 0.032
log2 fold change [6]: -0.012
log2 fold change [7]: -0.011
log2 fold change [8]: -0.017
log2 fold change [9]: -0.042
log2 fold change (IRAK-1-4 Inhibitor I): -0.037
log2 fold change (ibrutinib): -0.07
log2 fold change [10]: 0.011
log2 fold change (ralimetinib): 0.007
log2 fold change [11]: -0.091
log2 fold change [12]: -0.052
log2 fold change [13]: 0.038
log2 fold change (pinometostat): 0.018
log2 fold change [14]: 0.05
log2 fold change [15]: 0.007

COX5A (UniProt P20674)
Chain of UniProt P20674 (P20674 whole entry, looked up): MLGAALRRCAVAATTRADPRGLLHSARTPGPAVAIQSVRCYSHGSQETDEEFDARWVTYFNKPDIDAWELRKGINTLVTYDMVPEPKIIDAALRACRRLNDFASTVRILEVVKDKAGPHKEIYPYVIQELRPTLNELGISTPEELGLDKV
log2 fold change (erlotinib): -0.005
log2 fold change [1]: -0.05
log2 fold change [2]: 0.104
log2 fold change [3]: 0.052
log2 fold change [4]: 0.045
log2 fold change [5]: 0.016
log2 fold change [6]: 0.183
log2 fold change [7]: 0.051
log2 fold change [8]: -0.026
log2 fold change [9]: -0.081
log2 fold change (IRAK-1-4 Inhibitor I): 0.041
log2 fold change (ibrutinib): 0.008
log2 fold change [10]: -0.09
log2 fold change (ralimetinib): -0.053
log2 fold change [11]: -0.103
log2 fold change [12]: 0.058
log2 fold change [13]: -0.069
log2 fold change (pinometostat): -0.042
log2 fold change [14]: 0.041
log2 fold change [15]: 0.122

CNOT7 (UniProt Q9UIV1)
Chain of UniProt Q9UIV1 (Q9UIV1 whole entry, looked up): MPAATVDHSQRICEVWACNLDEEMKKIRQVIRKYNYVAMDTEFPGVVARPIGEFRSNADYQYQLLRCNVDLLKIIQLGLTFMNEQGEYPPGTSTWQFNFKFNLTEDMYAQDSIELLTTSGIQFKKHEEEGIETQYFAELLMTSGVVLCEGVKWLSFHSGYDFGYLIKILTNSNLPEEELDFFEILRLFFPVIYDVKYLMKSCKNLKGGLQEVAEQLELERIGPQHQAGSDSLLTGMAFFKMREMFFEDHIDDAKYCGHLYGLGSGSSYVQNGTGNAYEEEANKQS
log2 fold change (erlotinib): 0.025
log2 fold change [1]: -0.002
log2 fold change [2]: -0.059
log2 fold change [3]: 0.018
log2 fold change [4]: 0.194
log2 fold change [5]: -0.044
log2 fold change [6]: 0.128
log2 fold change [7]: 0.048
log2 fold change [8]: -0.003
log2 fold change [9]: 0.016
log2 fold change (IRAK-1-4 Inhibitor I): -0.039
log2 fold change (ibrutinib): 0.022
log2 fold change [10]: -0.013
log2 fold change (ralimetinib): -0.016
log2 fold change [11]: -0.021
log2 fold change [12]: -0.002
log2 fold change [13]: 0.079
log2 fold change (pinometostat): 0.066
log2 fold change [14]: -0.039
log2 fold change [15]: 0.033

CCAR1 (UniProt Q8IX12)
Chain of UniProt Q8IX12 (Q8IX12 whole entry, looked up): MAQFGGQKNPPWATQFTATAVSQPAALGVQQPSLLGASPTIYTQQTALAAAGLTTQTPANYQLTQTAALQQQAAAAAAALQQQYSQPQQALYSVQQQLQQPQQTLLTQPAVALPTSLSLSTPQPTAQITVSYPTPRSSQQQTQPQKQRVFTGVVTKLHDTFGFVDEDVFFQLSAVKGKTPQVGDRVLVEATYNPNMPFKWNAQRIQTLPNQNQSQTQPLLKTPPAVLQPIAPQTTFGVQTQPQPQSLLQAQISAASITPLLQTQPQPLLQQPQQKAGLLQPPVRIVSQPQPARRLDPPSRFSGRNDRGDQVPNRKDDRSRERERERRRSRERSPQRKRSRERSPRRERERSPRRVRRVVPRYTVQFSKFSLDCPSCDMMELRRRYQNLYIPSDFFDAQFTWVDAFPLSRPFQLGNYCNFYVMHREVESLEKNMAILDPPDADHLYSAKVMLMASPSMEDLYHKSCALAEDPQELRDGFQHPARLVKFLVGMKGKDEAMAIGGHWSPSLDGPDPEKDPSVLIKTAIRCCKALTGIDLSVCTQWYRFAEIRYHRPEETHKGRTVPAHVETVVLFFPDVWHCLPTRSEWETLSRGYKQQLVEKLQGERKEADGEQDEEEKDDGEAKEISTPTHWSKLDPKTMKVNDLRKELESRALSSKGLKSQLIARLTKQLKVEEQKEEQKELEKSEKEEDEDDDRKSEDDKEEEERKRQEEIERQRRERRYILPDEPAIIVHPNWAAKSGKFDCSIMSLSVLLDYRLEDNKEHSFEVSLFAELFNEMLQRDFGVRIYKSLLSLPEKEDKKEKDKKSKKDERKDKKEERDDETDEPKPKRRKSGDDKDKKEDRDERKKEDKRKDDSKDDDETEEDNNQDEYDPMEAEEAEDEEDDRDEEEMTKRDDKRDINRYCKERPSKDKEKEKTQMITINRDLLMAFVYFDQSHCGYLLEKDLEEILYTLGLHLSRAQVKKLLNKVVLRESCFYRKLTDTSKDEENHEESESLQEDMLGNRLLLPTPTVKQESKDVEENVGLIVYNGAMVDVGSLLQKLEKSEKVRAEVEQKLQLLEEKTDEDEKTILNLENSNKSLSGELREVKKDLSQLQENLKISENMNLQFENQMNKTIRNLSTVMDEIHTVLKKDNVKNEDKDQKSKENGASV
log2 fold change (erlotinib): 0.052
log2 fold change [1]: 0.057
log2 fold change [2]: -0.002
log2 fold change [3]: 0.014
log2 fold change [4]: 0.071
log2 fold change [5]: 0.039
log2 fold change [6]: -0.021
log2 fold change [7]: 0.024
log2 fold change [8]: 0.027
log2 fold change [9]: -0.085
log2 fold change (IRAK-1-4 Inhibitor I): 0.002
log2 fold change (ibrutinib): 0.003
log2 fold change [10]: -0.039
log2 fold change (ralimetinib): -0.012
log2 fold change [11]: -0.103
log2 fold change [12]: -0.168
log2 fold change [13]: 0.006
log2 fold change (pinometostat): -0.009
log2 fold change [14]: -0.03
log2 fold change [15]: 0.209

CHERP (UniProt Q8IWX8)
Chain of UniProt Q8IWX8 (Q8IWX8 whole entry, looked up): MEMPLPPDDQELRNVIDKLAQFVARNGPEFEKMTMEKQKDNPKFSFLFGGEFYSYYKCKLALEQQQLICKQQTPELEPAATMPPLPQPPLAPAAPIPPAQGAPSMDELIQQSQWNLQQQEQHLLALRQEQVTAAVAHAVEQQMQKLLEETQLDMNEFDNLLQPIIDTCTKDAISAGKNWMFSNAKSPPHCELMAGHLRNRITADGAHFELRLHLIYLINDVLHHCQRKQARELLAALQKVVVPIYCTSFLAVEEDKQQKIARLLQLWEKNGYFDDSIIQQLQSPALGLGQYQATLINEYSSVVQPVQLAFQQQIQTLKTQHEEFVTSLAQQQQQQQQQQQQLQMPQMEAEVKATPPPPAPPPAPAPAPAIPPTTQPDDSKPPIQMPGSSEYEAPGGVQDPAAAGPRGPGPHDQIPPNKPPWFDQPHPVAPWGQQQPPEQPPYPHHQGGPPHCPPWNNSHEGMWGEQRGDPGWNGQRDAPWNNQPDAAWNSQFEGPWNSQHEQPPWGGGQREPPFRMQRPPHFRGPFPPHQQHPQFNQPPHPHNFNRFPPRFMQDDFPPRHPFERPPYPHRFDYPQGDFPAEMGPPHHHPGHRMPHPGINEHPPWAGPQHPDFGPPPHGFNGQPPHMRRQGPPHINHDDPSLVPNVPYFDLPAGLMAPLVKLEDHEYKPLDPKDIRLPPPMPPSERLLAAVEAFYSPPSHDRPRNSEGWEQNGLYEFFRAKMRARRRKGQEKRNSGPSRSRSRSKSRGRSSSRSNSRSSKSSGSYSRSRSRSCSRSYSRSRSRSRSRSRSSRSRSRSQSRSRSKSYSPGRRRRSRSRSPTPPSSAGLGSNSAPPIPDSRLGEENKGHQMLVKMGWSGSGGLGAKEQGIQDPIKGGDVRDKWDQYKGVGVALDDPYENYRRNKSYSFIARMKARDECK
log2 fold change (erlotinib): 0.083
log2 fold change [1]: 0.065
log2 fold change [2]: 0.014
log2 fold change [3]: 0.053
log2 fold change [4]: -0.03
log2 fold change [5]: 0.09
log2 fold change [6]: 0.026
log2 fold change [7]: -0.036
log2 fold change [8]: -0.084
log2 fold change [9]: -0.113
log2 fold change (IRAK-1-4 Inhibitor I): -0.091
log2 fold change (ibrutinib): -0.069
log2 fold change [10]: -0.317 (active)
log2 fold change (ralimetinib): 0.013
log2 fold change [11]: -0.074
log2 fold change [12]: -0.097
log2 fold change [13]: 0.048
log2 fold change (pinometostat): 0.021
log2 fold change [14]: 0.122
log2 fold change [15]: -0.079
